We go through 14 molecules from PubChem BioAssay (NCI).

Among the test systems are K-562 leukemia; MALME-3M melanoma; MDA-MB-231 breast; RXF 393 renal; SF-268 CNS; SF-295 CNS; SF-539 CNS; UACC-257 melanoma; M14 melanoma; HCT-15 colon.
Common to all, as to assay: NCI-60 one-dose screen, 48 h (100 = growth as untreated, 0 = no growth, -100 = all killed)
What all share (settings): 10 µM

The structures appear in SMILES notation. This is part of a sample that, as a whole, favours compounds with a hit. Of some 83,000 tested, about 20% had one in any assay.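 48-hour exposure, single concentration, 96-well plates; percent growth endpoint where 0 means no net growth. Active: below 10.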 A number with no mark means an inactive call. Activity calls are given as the source filed them.

Consider `Cn1c(N)c(N=Nc2ccc(S(=O)(=O)Nc3nccs3)cc2)c(=O)n(C)c1=O`, for which the growth in the experiment on K-562 leukemia was 90.2%; with MALME-3M melanoma, 86.8%; in the experiment on MDA-MB-231 breast, 111%; in the experiment with RXF 393 renal, 130%; in the experiment with SF-268 CNS, 103%; in the experiment on SF-295 CNS, 91%. In addition, the growth in the experiment with SF-539 CNS was 98.3%; with UACC-257 melanoma, 95.6%; in the experiment on M14 melanoma, 101%; in the experiment with HCT-15 colon, 110%.
For `COc1ccc(Oc2nc(NC3CCCC3)nc(Sc3ccc(OC)cc3)n2)cc1`, the growth was 53.3% with K-562 leukemia; 69.6% in the experiment on MALME-3M melanoma; 50.1% in the experiment with MDA-MB-231 breast; 74.1% in the experiment with RXF 393 renal; 55.6% in the experiment on SF-268 CNS; 67.4% in the experiment with SF-295 CNS. The growth in the experiment with SF-539 CNS is 83.4%; in the experiment with UACC-257 melanoma, 87.3%; in the experiment with M14 melanoma it was 87.6%; in the experiment on HCT-15 colon, 43.9%.
Consider `O=C(Nc1ccc(Cl)cc1)N1NC(c2ccc(Cl)cc2)C=C1c1ccccc1` (stereo not given), for which the growth with K-562 leukemia was 103%; in the experiment on MALME-3M melanoma, 100%; in the experiment with MDA-MB-231 breast it was 106%; with RXF 393 renal, 102%; in the experiment with SF-268 CNS it was 103%; with SF-295 CNS it was 105%. For the same molecule, the growth in the experiment with SF-539 CNS was 112%; in the experiment on UACC-257 melanoma, 99.7%; with M14 melanoma, 102%; in the experiment with HCT-15 colon, 103%.
As for `O=[N+]([O-])c1cccc(-c2ncc(-c3ccc(Cl)cc3Cl)[nH]2)c1`, the growth with K-562 leukemia is -23.6% (active); in the experiment on MALME-3M melanoma, 125%; in the experiment on MDA-MB-231 breast it was 67.7%; in the experiment with RXF 393 renal, 95%; in the experiment with SF-268 CNS, 54.4%; with SF-295 CNS it was 93.7%. Further, the growth in the experiment with SF-539 CNS is 101%; in the experiment with UACC-257 melanoma, 109%; in the experiment with M14 melanoma it was 5.51% (active); in the experiment on HCT-15 colon it was -89.7% (active).
Consider `Nc1nc(N)c(NC(=O)CNc2ccc(C(=O)O)cc2)c(N)n1`, for which the growth in the experiment with K-562 leukemia was 106%; in the experiment with MALME-3M melanoma, 112%; in the experiment on MDA-MB-231 breast, 106%; with RXF 393 renal, 96.4%; in the experiment with SF-268 CNS, 119%; in the experiment on SF-295 CNS it was 99.2%. In addition, the growth is 101% in the experiment on SF-539 CNS, 103% with UACC-257 melanoma, 111% in the experiment on M14 melanoma and 112% with HCT-15 colon.
`O=C(N/N=C/c1ccccc1)C(Oc1ccccc1)c1ccccc1` (stereo not given): the growth with K-562 leukemia is 79%; in the experiment with MALME-3M melanoma, 71.8%; in the experiment with MDA-MB-231 breast, 102%; in the experiment with RXF 393 renal, 100%; in the experiment on SF-268 CNS it was 97.1%; in the experiment with SF-295 CNS it was 93.7%. The growth in the experiment on SF-539 CNS is 93.7%; with UACC-257 melanoma it was 96.7%; in the experiment with M14 melanoma, 95.6%; in the experiment with HCT-15 colon it was 91.9%.
As for `CC(=O)C1CCC2C3CC(F)C4=CC(=O)CCC4(C)C3C(O)CC12C` (stereo not given), the growth with K-562 leukemia is 86.1%; with MALME-3M melanoma, 86.6%; in the experiment with MDA-MB-231 breast, 98.8%; with RXF 393 renal, 118%; in the experiment on SF-268 CNS it was 106%; with SF-295 CNS it was 97.8%. Also, the growth in the experiment on SF-539 CNS is 101%; in the experiment with UACC-257 melanoma it was 98.6%; in the experiment with M14 melanoma, 93.6%; in the experiment with HCT-15 colon it was 108%.
Regarding `S=c1[nH]ccn1-c1c(Cl)cccc1Cl`, the growth was 103% in the experiment with K-562 leukemia; 109% with MALME-3M melanoma; 102% in the experiment on MDA-MB-231 breast; 106% with RXF 393 renal; 118% in the experiment on SF-268 CNS; 99.1% with SF-295 CNS. For the same molecule, the growth is 94.4% in the experiment on SF-539 CNS, -4.51% (active) in the experiment on UACC-257 melanoma, 98.1% in the experiment with M14 melanoma and 100% with HCT-15 colon.
On to `CC(=O)N1N=C(c2ccc(Cl)cc2)CC1c1sc(Cl)nc1Cl` (stereo not given), for which the growth with K-562 leukemia was 66.1%; with MALME-3M melanoma, 94.8%; in the experiment on MDA-MB-231 breast, 82.1%; in the experiment with RXF 393 renal, 80.5%; in the experiment on SF-268 CNS it was 80.1%; in the experiment with SF-295 CNS, 80.3%. Also, the growth in the experiment with SF-539 CNS was 104%; in the experiment on UACC-257 melanoma, 91.9%; in the experiment with M14 melanoma, 94.6%; with HCT-15 colon, 96.3%.
Turning to `O=C(CSSCC(=O)c1ccc(Cl)cc1)c1ccc(Cl)cc1`, the growth was 52.9% in the experiment with K-562 leukemia; 39.7% in the experiment on MALME-3M melanoma; 92.8% in the experiment on MDA-MB-231 breast; 99.7% in the experiment with RXF 393 renal; 61% in the experiment with SF-268 CNS; 35.9% with SF-295 CNS. Moreover, the growth with SF-539 CNS is 68.4%; with UACC-257 melanoma it was 59.2%; in the experiment on M14 melanoma it was 82.2%; in the experiment on HCT-15 colon, 87.2%.
Regarding `C#Cc1ccc(-n2c(/C=C/c3ccc(O)cc3)nc3ncccc3c2=O)cc1`, the growth was 25% with K-562 leukemia; 39.1% with MALME-3M melanoma; 85.2% with MDA-MB-231 breast; -7.96% (active) in the experiment with RXF 393 renal; 53.8% in the experiment on SF-268 CNS; 31.8% with SF-295 CNS. Also, the growth in the experiment with SF-539 CNS was 31.7%; in the experiment on UACC-257 melanoma, 36.5%; in the experiment on M14 melanoma, 43.1%; in the experiment on HCT-15 colon, 53.6%.
As for `c1ccc(CSc2nnc3c4c5c(sc4nc(-c4cccnc4)n23)CCCCCC5)cc1`, the growth is 21.7% with K-562 leukemia; 16.2% with MALME-3M melanoma; 71.4% with MDA-MB-231 breast; 83.3% in the experiment on RXF 393 renal; 57% in the experiment with SF-268 CNS; 45.1% in the experiment on SF-295 CNS. Besides, the growth in the experiment with SF-539 CNS was 79.7%; with UACC-257 melanoma it was 35%; with M14 melanoma, 45%; in the experiment on HCT-15 colon, 94.2%.
As to `COc1ccc(/C=C2/CN(CCC#N)C/C(=C\c3ccc(OC)cc3)C2=O)cc1`, the growth is 1.95% (active) with K-562 leukemia; -44.7% (active) with MALME-3M melanoma; -25.4% (active) in the experiment on MDA-MB-231 breast; -63% (active) with RXF 393 renal; 0.448% (active) in the experiment with SF-268 CNS; -32.7% (active) in the experiment on SF-295 CNS. The growth is 9.73% (active) with SF-539 CNS, 17.4% with UACC-257 melanoma, 0.654% (active) in the experiment on M14 melanoma and 0.438% (active) in the experiment on HCT-15 colon.
`COc1ccc(C(=O)/C=C/c2cc(-c3cc(OC)c(OC)c(OC)c3)n[nH]2)cc1`: the growth is 5.85% (active) with K-562 leukemia; 69% with MALME-3M melanoma; 38.5% in the experiment with MDA-MB-231 breast; 30.1% with RXF 393 renal; 31.2% with SF-268 CNS; -23.8% (active) with SF-295 CNS. Besides, the growth in the experiment with SF-539 CNS is -25.6% (active); with UACC-257 melanoma, 70.8%; in the experiment on M14 melanoma it was 54.6%; in the experiment with HCT-15 colon, 8.52% (active).
